According to PubChem BioAssay AID493208 (National Center for Advancing Translational Sciences (NCATS), 2011):
The campaign covered roughly 44,000 compounds. About 340 (0.77%) were called active. About 5% were inconclusive and are not listed. This excerpt belongs to a sample that is enriched for actives. Values without a mark were called inactive. Calls come from the whole dose curve; as a rule, active = well fitted inhibition curve with a large enough effect; inconclusive = small, poorly fitted or top-dose-only effect; inactive = flat fitted curve, though single readings scatter.

Experiment: Acumen qHTS Assay for Inhibitors of the mTORC1 Signaling Pathway in MEF (Tsc2-/-, p53-/-) Cells: Sytravon; note: nearly all actives have a fitted effect of over 50% in size;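 for activity change, negative = inhibition: plate controls were DMSO for no effect and rapamycin for full effect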
Conditions: phospho-rpS6 immunofluorescence/PI, 24 h; series mostly up to 38.3 µM; activity change, negative = inhibition: at the top concentration
Source text: NIH Molecular Libraries Probe Production Centers Network [MLPCN] NIH Chemical Genomics Center [NCGC] MLPCN Grant: NS059428-01 Assay Submitter (PI): Blenis, John; Hoffman, Greg; Harvard University NCGC Assay Overview: The mammalian target of rapamycin (mTOR) is an intracellular serine/threonine kinase Aberrant regulation of mTOR signaling plays a causative role in a number of human diseases, including cancer, benign tumors such as lymphangioleiomyomatosis (LAM) and Tuberous Sclerosis Complex (TSC), and metabolic diseases such as diabetes and obesity. This project aims to identify inhibitors of ribosomal protein S6 (rpS6) phosphorylation. The phosphorylation of rpS6 is a key event downstream of mTOR activation. The assay uses a phospho-specific antibody of phospho-rpS6 to detect inhibitors of mTOR activation. Mutations in the Tsc1 and Tsc2 genes are the underlying genetic lesions responsible for TSC, causing constitutive activation of the mTORC1 pathway and leading to profound effects on cell metabolism. Aberrant metabolism in cancer has recently received significant attention as a target to develop therapeutic agents in the treatment of cancer.1 As Tsc2-/- cells have lost the ability to respond to energy and growth factor deprivation, these cells are unable to properly down regulate cellular biosynthetic processes in response to metabolic stress, and are thus extremely sensitive to glucose deprivation-induced death.2 A central goal of this project is to explore the unique cell survival and metabolic properties of cells with Tsc1 or Tsc2 by screening for compounds that selectively target the Tsc2-/- MEFs by screening both Tsc2-/- and WT MEF cell lines. We hope to better understand these aspects of TSC physiology in order to exploit them for therapeutic benefit.
NCGC Acumen Assay Protocol Summary: For quantitative high throughput analysis of mTORC1 signaling, we developed a cell-based assay for immuno-fluorescence based detection of rpS6 phosphorylation on the Acumen Explorer that will be used a platform for the primary small molecule screen. Mouse embryonic fibroblasts (MEFs) are cultured in 1536-well plates using DMEM + 10% FBS. Twenty-four hrs after plating, test compounds (solubilized in DMSO) are delivered and incubated with the cells for 24 hrs at 37 degree Celsius. Following the incubation, media with compound is aspirated and the cells are fixed in 4% paraformaldehyde (PFA) containing PBS + 0.2% TX-100. Next, PFA is aspirated, cells are washed two times with PBS plus 0.2% TX-100 and the cells are blocked for 1 hr at room temperature (blocking buffer: LiCOR Blocking Buffer plus 0.2% TX-100). […] Cells are washed two times with PBS plus 0.2% TX-100, and stained with 10 uM propidium iodide (PI) for 20-25 minutes for cell number measurement (1:500 dilution of Hoescht staining is also added for IN Cell imaging). The plates are scanned on the Acumen Explorer laser scanning instrument (TTP Labtech) using the 488nm laser for simultaneous excitation of the Alexa-488 and PI. […] The normalized phospho-S6 staining is calculated as the ratio of the integrated Alexa 488 intensity divided by the integrated PI intensity for the single concentration rapamycin control (7.5 nM) and DMSO columns. […] Inhibition of the pathway is defined based on the normalized phospho-S6 intensity in rapamycin treated cells. Active cells are defined as those with a normalized phospho-S6 staining above this threshold, and each treatment is reported as the % positive cells in the well, where thresholds are defined by selecting wells with the highest and lowest signal and differentiating between the % non-active and % active populations. In addition to the pathway specific phospho-S6 endpoint, the number of PI stained cells from the Acumen is recorded as a measure of cell viability. The primary screen was performed with a MEF cell line in a defined genetic background, Tsc2-/-, p53-/- cell line stably transfected with an empty vector control (Tsc2-/- MEF).
Potency is the fitted concentration of half-maximal effect.

Structure (SMILES)	activity change, negative = inhibition [%]	Potency
Cc1ccc2nc(/C(C#N)=C/c3ccc(-c4ccc(C(=O)OC(C)C)cc4)o3)[nH]c2c1	-18.9	
CCOCCCNC(=O)c1cn(CC)c2ccc(S(=O)(=O)N3CCc4ccccc4C3)cc2c1=O	0.725	
CCCCOc1ccc(CN2C(=O)C(=O)c3cc(Br)cc(C)c32)cc1OC		9.27 µM (active)
CCc1ccc(NC(=O)c2cc(S(=O)(=O)NC3CCCCCC3)ccc2F)cc1	-22.4	
Cc1cccc(NC(=O)N2CCC(CN3CCc4ccccc4C3)CC2)c1C	-13.6	
CCCCN(CC)CCCNC(=O)Cn1ncc2c([nH]c3ccc(C)cc32)c1=O	7	
COc1cc(NC(=O)c2cc(C3CC3)nc3c2c(C)nn3-c2ccccc2)cc(OC)c1	2.09	
Cc1ccc(S(=O)(=O)N(CC(=O)Nc2ccc(Cl)cc2Cl)c2ccccc2C)cc1	13	
CCOc1ccc(N2CC(C)Cn3c2nc2c3c(=O)n(Cc3c(F)cccc3Cl)c(=O)n2C)cc1 (stereo not drawn)	-8.65	
COc1cccc(C(=O)NC2=NC(c3ccc(N(C)C)cc3)CC(=O)N2)c1 (stereo not drawn)	0.508	
CCOc1ccc(N(Cc2ccccc2)C(=O)c2nc(SCC)ncc2Cl)cc1	-13	
COc1cccc(CNCc2c(C(=O)O)n(Cc3ccc(C)cc3)c3cc(C)ccc23)c1OC	-0.504	
Cn1c(=O)oc2cc(S(=O)(=O)CCC(=O)NCCc3ccc(Cl)cc3)ccc21	-10.6	
CCN1CCN(c2cc(C)c3cc(NC(=O)c4cc(Cl)ccc4OC)ccc3n2)CC1		2.61 µM (active)
N#Cc1ccccc1Cn1cnc2nc3c(cc2c1=O)CCCC3	-10.6	
O=C(NCc1ccc2c(c1)CCN2C(=O)c1ccccc1)c1ccccc1	1.91	
CCOc1ccc(CCNC(=O)c2ccc3c(c2)sc2nc(-c4ccc(F)cc4)cn23)cc1OCC	-3.54	
Cc1ccc(Cn2c(=O)n(CCCC(=O)NCc3ccccc3Cl)c(=O)c3ccccc32)cc1	5.87	
O=C(Nc1ccc2c(c1)OCO2)c1cc(-c2cccc(Cl)c2)on1	-11.2	
CC(C)S(=O)(=O)c1oc(-c2ccc(F)cc2)nc1S(=O)(=O)c1ccc(F)cc1		0.521 µM (active)
CCc1cccc(C)c1Nc1c(-c2ccc(N(C)C)cc2)nc2ncccn12		13.1 µM (active)
Cn1c(=O)c(C(=O)O)nn(-c2ccccc2)c1=O	11.1	
COc1ccc(-c2nnc(SCC(=O)Nc3ccc(C(C)C)cc3)nc2-c2ccc(OC)c(OC)c2)cc1OC	-3.8	
Cc1cccc(CNC(=O)c2cnc3sc(N4CCCCC4)nn3c2=O)c1	8.89	

Structure (SMILES)	activity change, negative = inhibition [%]	Potency
Cc1nn(CC(=O)N2CCN(c3cccc(C(F)(F)F)c3)CC2)c(=O)c2cc3sccc3n12	1.19	
COc1ccccc1NC(=O)C(=O)c1cc(C)n(-c2ccccc2F)c1C	-8.68	
CCOc1ccc(NC(=O)CN(Cc2ccccc2)S(=O)(=O)c2ccc(Cl)cc2)cc1	3.52	
Cc1ccc(S(=O)(=O)c2nc(-c3ccco3)oc2SCC(=O)Nc2ccc(F)cc2)cc1	-0.694	
CCn1c2ccccc2c2cc(NC(=O)COc3ccc(C)cc3C)ccc21	-2.08	
CCc1ccc(C2CC(=O)c3c([nH]c(C(=O)OCc4ccc(C)cc4)c3C)C2)cc1 (stereo not drawn)	-16.6	
Clc1cccc(-n2ncc3c(NCCc4ccccc4)ncnc32)c1	3.04	
CCOC(=O)c1c(C)[nH]c(CCC(=O)NCCCN2CCN(c3cc(C)ccc3C)CC2)c1C		13.1 µM (active)
Cc1ccc(C)c(N2CCN(CCCNC(=O)Nc3ccc(Cl)cc3)CC2)c1		18.5 µM (active)
COc1cc(NC(=O)c2nc3ccccc3nc2C)cc(OC)c1OC	-17.4	
CCOc1ccc(C2C(C(=O)Nc3ccc(Cl)cc3)=C(C)Nc3nc(C(F)(F)F)nn32)cc1 (stereo not drawn)		5.85 µM (active)
Cc1ccc(S(=O)(=O)c2cn(Cc3ccccc3)c3cc(N4CCCC4)c(F)cc3c2=O)c(C)c1	-7.49	
Cc1cc2ccccc2n1CCNC(=O)c1ccc(F)cc1	1.95	
CCCCS(=O)(=O)c1oc(-c2cccs2)nc1S(=O)(=O)c1ccccc1		0.414 µM (active)
CN1CCN(C2(CNC(=O)COc3ccc(C(C)(C)C)cc3)CCCCC2)CC1		8.26 µM (active)
O=C(Cc1ccc(Cl)cc1)Nc1ccc2nn(-c3ccc(Cl)cc3)nc2c1	-7.33	
CCOC(=O)c1nc(Nc2ccc(C(=O)OC)cc2)c2ccccc2n1	-14.8	
COc1cc(C(=O)Nc2ccc(-n3c(C)nc4ccccc4c3=O)cc2)cc(OC)c1OC	2.16	
COc1ccc(-c2nc(S(=O)(=O)c3ccccc3)c(N3CCCCC3)o2)cc1	-13.1	
Cc1cccc(NC(=O)C2CCN(S(=O)(=O)c3c(C)noc3/C=C/c3ccco3)CC2)c1	2.87	
O=C1CN(C(=O)Nc2ccccc2C(F)(F)F)C(c2ccccc2)c2c(sc3c2CCCC3)N1 (stereo not drawn)	4.23	
COc1cccc(NC(=O)CN2C(=O)c3ccccc3Sc3ncccc32)c1	-4.27	
Cc1ccc(OCCSc2nc(C)c(Cc3ccccc3)c(=O)[nH]2)cc1	-0.78	
CCOc1ccc(C2CC(=O)c3c([nH]c(C(=O)OCc4ccccc4)c3C)C2)cc1 (stereo not drawn)		4.14 µM (active)
